Structures can show the parent of a compound that is named as a salt.
What follows are compounds tested on HeLa (assay: MALAT1 nuclear FISH intensity, robust Z-score vs DMSO; higher = more nuclear MALAT1 lncRNA, active = -3 or less). Details: 10 µM; 6 h.
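Also: High-content confocal imaging of branched-DNA amplified FISH in 384-well plates, Hoechst-defined nuclei, score is well value minus plate DMSO median over DMSO robust SD, four wells per compound.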

Row | Structure (SMILES) | MALAT1 nuclear FISH intensity
1 | NCCCC[C@H](N[C@@H](CCc1ccccc1)C(=O)O)C(=O)N1CCC[C@H]1C(=O)O [Lisinopril Dihydrate] | -1.38 (inactive)
2 | Cn1cnc2c(F)c(Nc3ccc(Br)cc3Cl)c(C(=O)NOCCO)cc21 [Selumetinib (AZD6244)] | -6.47 (active)
3 | CN(C)CCN(Cc1cccs1)c1ccccn1 | -0.51 (inactive)
4 | COC(=O)CCc1ccc(OCC(O)CNC(C)C)cc1 (centres undefined) [Esmolol] | 0.156 (inactive)
5 | Cc1onc(-c2ccccc2)c1C(=O)N[C@@H]1C(=O)N2[C@@H]1SC(C)(C)[C@@H]2C(=O)O [Oxacillin sodium salt monohydrate] | 1.4 (inactive)
6 | C1CCC(C(CC2CCCCN2)C2CCCCC2)CC1 (centres undefined) [Perhexiline maleate salt] | -3.64 (active)
7 | CCCC(=O)Nc1ncnc2c1ncn2[C@@H]1O[C@@H]2COP(=O)(O)O[C@H]2[C@H]1OC(=O)CCC [Dibutyrylcyclic AMP] | -0.304 (inactive)
8 | CCCCC(C)(O)C/C=C/[C@H]1[C@H](O)CC(=O)[C@@H]1CCCCCCC(=O)OC (mixture of isomers) [Misoprostol] | -2.26 (inactive)
9 | c1ccc2c(-c3ccncc3)c[nH]c2c1 [Rockout] | -1.98 (inactive)
10 | O=Cc1c2[nH]c3ccccc3c2cc2[nH]c3ccccc3c12 [6-Formylindolo [3,2-B] carbazole] | -0.828 (inactive)
11 | CCOc1ccccc1OCCN[C@H](C)Cc1ccc(OC)c(S(N)(=O)=O)c1 | -1.94 (inactive)
12 | O=C(O)[C@H]1/C(=C/CO)O[C@@H]2CC(=O)N21 [Clavulanate Potassium] | 0.0212 (inactive)
13 | CC(=O)[C@H]1CC[C@H]2[C@@H]3CCC4=CC(=O)CC[C@]4(C)[C@H]3CC[C@]12C [Progesterone] | -1.26 (inactive)
14 | CCCCC[C@H](O)/C=C/[C@H]1C(=O)C=C[C@@H]1C/C=C\CCCC(=O)O [Prostaglandin J2] | -0.999 (inactive)
15 | C[C@H](Cn1cnc2c(N)ncnc21)OCP(=O)(O)O [Tenofovir] | -0.114 (inactive)
16 | O=C1CN(/N=C/c2ccc(-c3ccc([N+](=O)[O-])cc3)o2)C(=O)N1 [Dantrolene] | 1.77 (inactive)
17 | CCCCCC(O)C=CC1C(O)CC(O)C1CCCCCCC(=O)O (centres undefined) [Prostaglandin  F1a] | -0.894 (inactive)
18 | CC1(C)CCC2=C(O1)c1ccccc1C(=O)C2=O [Beta-lapachone] | -8.68 (active)
19 | CC[N+](C)(CC)CCC[n+]1c(-c2ccccc2)c2cc(N)ccc2c2ccc(N)cc21 [Propidium iodide] | -0.925 (inactive)
20 | CCN(CC)CCCC(C)Nc1ccnc2cc(Cl)ccc12 (centres undefined) [Chloroquine Diphosphate] | -0.205 (inactive)

Row | Structure (SMILES) | MALAT1 nuclear FISH intensity
21 | CC(C)C[C@H](NC(=O)[C@@H](Cc1c[nH]c2ccccc12)NC(=O)[C@H](Cc1ccc(O)cc1)NC(=O)[C@H](CO)NC(=O)[C@H](Cc1c[nH]c2ccccc12)NC(=O)[C@H](Cc1cnc[nH]1)NC(=O)[C@@H]1CCC(=O)N1)C(=O)N[C@@H](CCCN=C(N)N)C(=O)N1CCC[C@H]1C(=O)NCC(N)=O [Triptorelin Acetate] | -1.14 (inactive)
22 | NNCCc1ccccc1 [Phenelzine Sulfate] | 1.52 (inactive)
23 | COc1cc2ncc(-c3ccccc3)nc2cc1OC | 0.694 (inactive)
24 | Cc1occc(=O)c1O [Maltol] | -0.567 (inactive)
25 | CCCCCCCCCCCC=CC(C)(C)C=CCCCC(=O)O [7,7-Dimethyleicosadienoic acid] | 1.1 (inactive)
26 | CC(C)NC[C@H](O)COc1cccc2ccccc12 [(S)-(-)-propranolol HCl] | -0.625 (inactive)
27 | C[C@@H]1C/C=C/C=C/C=C/C=C/[C@H](O[C@@H]2O[C@H](C)[C@@H](O)[C@H](N)[C@@H]2O)C[C@@H]2O[C@](O)(C[C@@H](O)C[C@H]3O[C@@H]3/C=C/C(=O)O1)C[C@H](O)[C@H]2C(=O)O [Natamycin] | 0.00726 (inactive)
28 | CCN(CC)CCNC(=O)c1ccc(N)cc1 [Procainamide] | 0.718 (inactive)
29 | CCCCCCCCCCCCCCCCOCC(CO)OC(C)=O (centres undefined) [1-Hexadecyl-2-O-acetyl-glycerol] | 0.86 (inactive)
30 | CC/C=C\C/C=C\C/C=C\CCCCCCCC(=O)O [Linolenic acid (18:3 n-3)] | 0.533 (inactive)
31 | O=c1[nH]c(=O)n([C@@H]2O[C@H](CO)[C@@H](O)[C@@H]2F)cc1I [Fialuridine] | 0.751 (inactive)
32 | CN(C)C[C@H](O)Cn1c2ccc(Br)cc2c2cc(Br)ccc21 (racemic) [Wiskostatin] | 0.573 (inactive)
33 | CC#C[C@]1(O)CC[C@H]2[C@@H]3CCC4=CC(=O)CCC4=C3[C@@H](c3ccc(N(C)C)cc3)C[C@@]21C [Mifepristone] | -2.25 (inactive)
34 | COc1ccc2cccc(CCNC(C)=O)c2c1 [Agomelatine] | -0.97 (inactive)
35 | COc1ccc2cc([C@H](C)C(=O)O)ccc2c1 [Naproxen] | 0.982 (inactive)
36 | Cc1ccccc1C(OCCN(C)C)c1ccccc1 (centres undefined) [Orphenadrine Citrate] | 0.3 (inactive)
37 | Cc1oncc1C(=O)Nc1ccc(C(F)(F)F)cc1 [Leflunomide] | -0.325 (inactive)
38 | CC(C)(Oc1ccc(C2CC2(Cl)Cl)cc1)C(=O)O (centres undefined) [Ciprofibrate] | -0.469 (inactive)
39 | NCCNCCNCCN [Trientine Dihydrochloride] | 0.0546 (inactive)

— the supplement of paper PMC9844399
